Results on 40 molecules are retold here after PubChem BioAssay (NCI).

The structures appear in SMILES notation. This is part of a sample that, as a whole, favours compounds with a hit. Of some 83,000 tested, about 20% had one in any assay.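 The test compound was applied at a single concentration to cells in 96-well plates for 48 hours, and percent growth was recorded.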 Values without a mark were called inactive. The source made the active and inactive calls.

The test system of the experiment is SNB-75 CNS. As to the kind of experiment: NCI-60 one-dose screen, 48 h (100 = growth as untreated, 0 = no growth, -100 = all killed). As to conditions: 10 µM unless noted. As to the method: Growth inhibition of the SNB-75 human tumor cell line is measured as a screen for anti-cancer activity. Cells are grown in 96 well plates and exposed to the test compound for 48 hours. Compounds are tested at a single concentration, which is 10^-5 M for most compounds. The reported endpoint is percent growth (GI% or GIPRCNT), where numbers from 0 - 100% represent growth inhibition, and numbers from -100% - 0 represent cell death. For example, a value of 40 represents 60% growth inhibition. A value of 0 means no net growth occurred over the course of the experiment. A value of -40 indicates 40% of cells at the beginning of the experiment died by the end of the experiment. A value of -100 means all cells are dead at the end of the experiment.
NCI-60 Human Tumor Cell Lines Screen was performed using the standard one-dose NCI protocol, which is described in more detail at https://dtp.cancer.gov/discovery_development/nci-60/default.htm.
Compounds with GIPRCNT values below 10 were considered active. Activity score was based on GIPRCNT using the following formula: […]
Score is 0 for GIPRCNT values of 100 or above, 50 for GIPRCNT values of 0, and 100 for GIPRCNT values of -100.
On to `CC(C)=CCC/C(C)=C/C=N\N=C(/N)N[N+](=O)[O-]`, for which the growth was 89.8%.
The value for `O=C(N/N=C/c1ccc(N(CCCl)CCCl)cc1)c1cccc2ccccc12` was 76.7%.
Next, `COc1cc(/C=C/[N+](=O)[O-])cc(OC)c1`: 25.1%; `COC(=O)[C@@H](C)C[C@H](Cc1ccc(F)cc1)NC(=O)c1csc([C@@H](C[C@H](C(C)C)N(C)C(=O)[C@@H](NC(=O)[C@H]2CCCCN2C)C(C)C)OC(C)=O)n1`: 63.8%; `CCN1C(=O)C(=C/C=C/c2ccccc2)C(=O)N(CC)C1=O`: 96.8%.
For `COC(C(=O)[C@@H](O)[C@@H](C)O)[C@@H]1Cc2cc3cc(O[C@H]4C[C@@H](O[C@H]5C[C@@H](O)[C@H](O)C(C)O5)[C@H](O)C(C)O4)c(C)c(O)c3c(O)c2C(=O)[C@H]1O[C@H]1C[C@@H](O[C@H]2C[C@@H](O[C@H]3C[C@@H](O)[C@@H](O)C(C)O3)[C@@H](O)C(C)O2)[C@H](O)C(C)O1` (stereo not given in full), the growth is -31.8% (active).
Next, `CCCCN(CCCC)P(=O)(Oc1ccccc1)Oc1ccccc1`: 50.9%; `CCCCCCCCC(CO)NCCc1ccccc1` (stereo not given): 108%; `CC[C@H](C)[C@@H]1OC(=O)C(C)(C)[C@H](O)[C@H](Cc2ccccc2)OC(=O)[C@H](C(C)C)OC(=O)[C@@H](NC(=O)c2cccc(NC=O)c2O)[C@@H](C)OC1=O`: 63.9%.
For the molecule `CC[C@H](C)[C@H](NC(=O)C12CC(NC(C)=O)(C1)C2)C(=O)N(C)[C@H](C[C@@H](OC(C)=O)c1nc(C(=O)N[C@@H](Cc2ccccc2)C[C@H](C)C(=O)OC)cs1)C(C)C`, the growth is 44.8%.
The value for `CC(=O)O[C@H]1C(=O)[C@@]2(C)[C@H]([C@H](OC(=O)c3ccccc3)[C@]3(O)C[C@H](OC(=O)[C@H](OC(=O)OCC4COC(C)(C)O4)[C@@H](NC(=O)c4ccccc4)c4ccccc4)C(C)=C1C3(C)C)[C@]1(OC(C)=O)CO[C@@H]1C[C@@H]2O` (stereo not given in full) was 41.9%; that for `CC[C@H](C)[C@H](NC(=O)[C@H]1CCCCN1C)C(=O)N(C)[C@H](C[C@@H](OC(C)=O)c1nc(C(=O)N[C@@H](Cc2ccccc2)C[C@H](C)C(=O)OC)cs1)C(C)C` was 31.8%; that for `O=[N+]([O-])/C=C\c1ccc(Cl)c(Cl)c1` was 42%.
The value for `O=C(CCl)c1ccc([N+](=O)[O-])o1` was 51.3%; that for `CCOC(=O)N1CC1` was 90.8%.
Next, `COc1cc(C=C2c3ccccc3C(=O)c3ccccc32)ccc1OCCCCOc1cc2c(cc1OC)C(=O)N1CCCC1C=N2` (stereo not given): -90.9% (active).
Consider `CN(C)C(=O)Oc1ccc(Br)cc1`, for which the growth is 89%.
Next, `O=C(O)C1C(C(=O)O)C2(Cl)C(Cl)=C(Cl)C1(Cl)C2(Cl)Cl.[Hg]` (stereo not given): 86.6%.
As for `CCOC(=O)CCC(NC(=O)C(Cc1ccc(N(CCCl)CCCl)cc1)NC=O)C(=O)OCC` (stereo not given), the growth is 30.3%.
On to `Clc1ccc(CO/N=C(\Cn2ccnc2)c2ccc(Cl)cc2Cl)c(Cl)c1`, for which the growth is 30.4%.
With `CC1=C(CCCNS(C)(=O)=O)C2=C(C)C3(CC3)[C@@](C)(O)C(=O)C2=C1`, the growth was -60.6% (active).
With `C[C@]12CCc3sc(NCCc4ccccc4)nc3C1=CC[C@@H]1[C@@H]2CC[C@]2(C)C(=O)CC[C@@H]12`, the growth is 85.5%.
The value for `COc1cc2c(cc1OCc1ccccc1)C(CC(C)C)=[N+](C)CC2` was 64.9%; that for `Cc1sc2c(c1C)C(c1ccc(Cl)cc1)=N[C@@H](CC(=O)OC(C)(C)C)c1nnc(C)n1-2` was 18.6%; that for `CN1CCC(c2c[nH]c3ccccc23)C1` (stereo not given) was 95.5%.
For the molecule `COc1ccc(Nc2ccc([N+](=O)[O-])cc2[N+](=O)[O-])cc1CN(CCCl)CCCl`, the growth was 33.7%.
`O=C([O][Hg][CH2]C1OCCOC1[CH2][Hg][O]C(=O)c1ccccc1)c1ccccc1` (stereo not given): the growth is 92.5%.
Next, `Cc1cc(NC(=O)NCc2ccc(N3C(N)=NC(N)=NC3(C)C)cc2)ccc1S(=O)(=O)F`: 56%.
Next, `NC(N)=N/N=C\c1c[nH]c2ccc(Br)cc12`: 72.6%; `CC(C)(C)C(=O)OCOP(=O)(NCc1ccccc1)C1CCCN(O)C1=O` (stereo not given): 70.6%; `O=C(CC1(O)C(=O)Nc2ccc(Cl)cc21)c1ccc(C(=O)NCC2CCC3(CC2)OOC2(CCCCC2)OO3)cc1` (stereo not given): -3.77% (active).
Take `COC(=O)[C@]12CCC(C)(C)C[C@H]1[C@H]1C(=O)C[C@@H]3[C@@]4(C)C[C@@]5(CC(C)(C)[C@@H]4CC[C@@]3(C)[C@]1(C)CC2)OO[C@@](C)(C(F)(F)F)O5`: the growth was 74.9%.
For the molecule `COC(=O)N[C@H]1CCc2c(Br)c(OC)c(OC)c(OC)c2-c2ccc(SC)c(=O)cc21`, the growth is 29.1%.
For the molecule `CN1C(=O)C(=Cc2cn(CCCCCCn3c4ccccc4c(=O)c4ccccc43)c3ccccc23)C(=O)N(C)C1=O`, the growth is 91.4%.
As for `COP(=S)(N1CC1)N1CC1`, the growth was 103%.
Turning to `COc1ccc(/C(C)=C(\c2ccc(OCCN3CCOCC3)cc2)c2ccc(OC(=O)Cc3ccccc3)cc2)cc1`, the growth is 121%.
Next, `CCOC(=O)[C@@H](C)C[C@H](Cc1ccccc1)NC(=O)c1csc([C@@H](C[C@H](C(C)C)N(C)C(=O)CNC(=O)[C@H]2CCCCN2C)OC(C)=O)n1`: -13.4% (active); `CCCCN1CCCC[C@@H]1C(=O)N[C@H](C(=O)N(C)[C@H](C[C@@H](OC(C)=O)c1nc(C(=O)NC2CCC(C(=O)OC)CC2)cs1)C(C)C)C(C)C` (stereo not given in full): -4.95% (active); `COC(=O)[C@H](C[C@H](Cc1ccccc1)NC(=O)c1csc([C@@H](C[C@H](C(C)C)N(C)C(=O)[C@@H](NC(=O)[C@H]2CCCCN2C)C(C)C)OC(C)=O)n1)NC(=O)OCc1ccccc1`: 22.7% [8.5 µM].
Next, `O=P1(NCCCl)OCCCN1CCCl` (stereo not given): 115%.
